About 79,000 compounds went through this panel and 15% of them were active in at least one assay; those are over-represented in the sample as a whole. Values without a mark were called inactive. Active and inactive are the calls of the source. Cut-off read from the data, not from the text of the source: active = growth inhibition above about 70%; inactive = the rest.

Experiment [1] can be described thus: NCI Yeast Anticancer Drug Screen. Data for the rad50 strain (AID 155).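 Note: 0% = growth of vehicle-only cultures of the same strain.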 As to conditions: S. cerevisiae rad50 strain growth inhibition, stronger effect = higher value. The procedure, abridged: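 A DNA repair-deficient yeast mutant serves as the test organism; compound-induced growth inhibition is calculated against vehicle-treated cells.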
The nature of experiment [2]: NCI Yeast Anticancer Drug Screen. Data for the mec2-1 strain (AID 157). Conditions: S. cerevisiae mec2-1 strain, stronger effect = higher value. The procedure, abridged:
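Cells of the genetically defined mec2-1 yeast strain are incubated with test compound. Inhibition of growth is calculated against vehicle-treated controls.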

The nature of experiment [3]: NCI Yeast Anticancer Drug Screen. Data for the sgs1 mgt1 strain (AID 161).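 Note: 0% = growth of cultures given vehicle only.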 As to conditions: S. cerevisiae sgs1 mgt1 strain, stronger effect = higher value. The procedure, abridged: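 Mutant yeast exposed to compound; growth scored against vehicle-only wells.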
Experiment [4] in a line: NCI Yeast Anticancer Drug Screen. Data for the cln2 rad14 strain (AID 165).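 Note: 0% = growth equal to vehicle treated cultures.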 Conditions: S. cerevisiae cln2 rad14 strain, stronger effect = higher value. Put shortly:
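The screen exposed genetically defined yeast (cln2 rad14) to test compounds and scored growth inhibition relative to vehicle-treated controls.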

A short description of experiment [5]: NCI Yeast Anticancer Drug Screen. Data for the bub3 strain (AID 167). As to conditions: S. cerevisiae bub3 mutant strain, stronger effect = higher value. The procedure, abridged: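 Inhibition values come from growth of compound-treated mutant yeast normalised to vehicle-treated controls.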
The nature of experiment [6]: NCI Yeast Anticancer Drug Screen. Data for the mlh1 rad18 strain (AID 175). Conditions: S. cerevisiae mlh1 rad18 strain growth inhibition, stronger effect = higher value. Put shortly:
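Compound-treated yeast growth, normalised to vehicle controls. Strain bears defined DNA repair mutations.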

Where [7] appears, read: at 5.0 µM (retest, dose inferred, filed as 0.5).
Where [8] appears, read: at 50.0 µM (retest, dose inferred, filed as 5.0).

Regarding `COc1ccc(-c2c(C#N)c(-c3ccc(C)cc3)n(NS(=O)(=O)c3ccc(C)cc3)c(=O)c2C#N)cc1`, the growth inhibition in experiment [1] (setting [7]) was -2%; in experiment [1] (setting [8]), 55%; in experiment [1] (at 50.0 µM), 71.3% (active); in experiment [2] (setting [7]), -2%; in experiment [2] (setting [8]) it was 70% (active); in experiment [2] (at 50.0 µM), 68.7%. The growth inhibition was -3% in experiment [3] (setting [7]); 44% in experiment [3] (setting [8]); 84.7% (active) in experiment [3] (at 50.0 µM); -5% in experiment [4] (setting [7]); 68% in experiment [4] (setting [8]); 64.1% in experiment [4] (at 50.0 µM). Besides, the growth inhibition is 4% in experiment [5] (setting [7]); 65% in experiment [5] (setting [8]); 79.4% (active) in experiment [5] (at 50.0 µM); -2% in experiment [6] (setting [7]); 62% in experiment [6] (setting [8]); 83.6% (active) in experiment [6] (at 50.0 µM).
`c1ccc(NCCSc2nc3ccccc3s2)cc1`: the growth inhibition is 6% in experiment [1] (setting [7]); 44% in experiment [1] (setting [8]); 42.3% in experiment [1] (at 50.0 µM); 9% in experiment [2] (setting [7]); 22% in experiment [2] (setting [8]); 27.4% in experiment [2] (at 50.0 µM). The growth inhibition is 2% in experiment [3] (setting [7]); 80% (active) in experiment [3] (setting [8]); 26% in experiment [3] (at 50.0 µM); -21% in experiment [4] (setting [7]); 43% in experiment [4] (setting [8]); 8.55% in experiment [4] (at 50.0 µM). For the same molecule, the growth inhibition is 24% in experiment [5] (setting [7]); 70% (active) in experiment [5] (setting [8]); 81.6% (active) in experiment [5] (at 50.0 µM); 8% in experiment [6] (setting [7]); 77% (active) in experiment [6] (setting [8]); 77.7% (active) in experiment [6] (at 50.0 µM).
Consider `COc1ccc(CN(C)c2c(C)ccc3ccccc23)cc1`, for which the growth inhibition in experiment [1] (setting [7]) was 10%; in experiment [1] (setting [8]) it was 85% (active); in experiment [1] (at 50.0 µM), 5.3%; in experiment [2] (setting [7]), 2%; in experiment [2] (setting [8]), 58%; in experiment [2] (at 50.0 µM), -2.9%. Further, the growth inhibition in experiment [3] (setting [7]) is 2%; in experiment [3] (setting [8]), 78% (active); in experiment [3] (at 50.0 µM) it was 23.3%; in experiment [4] (setting [7]), 2%; in experiment [4] (setting [8]), 59%; in experiment [4] (at 50.0 µM) it was -15.2%. Moreover, the growth inhibition in experiment [5] (setting [7]) is 1%; in experiment [5] (setting [8]), 98% (active); in experiment [5] (at 50.0 µM), 79.6% (active); in experiment [6] (setting [7]), 3%; in experiment [6] (setting [8]), 78% (active); in experiment [6] (at 50.0 µM), 13.2%.
In the case of `Nc1nc(N)c2c(ccc3c2ccn3Cc2cccc([N+](=O)[O-])c2)n1`, the growth inhibition in experiment [1] (setting [7]) is 39%; in experiment [1] (setting [8]) it was 60%; in experiment [1] (at 50.0 µM) it was 19.9%; in experiment [2] (setting [7]), 70% (active); in experiment [2] (setting [8]) it was 90% (active); in experiment [2] (at 50.0 µM), 0.75%. The growth inhibition in experiment [3] (setting [7]) was 56%; in experiment [3] (setting [8]), 67%; in experiment [3] (at 50.0 µM), 54.4%; in experiment [4] (setting [7]), 38%; in experiment [4] (setting [8]), 53%; in experiment [4] (at 50.0 µM), 57.5%. In addition, the growth inhibition in experiment [5] (setting [7]) is 43%; in experiment [5] (setting [8]), 51%; in experiment [5] (at 50.0 µM) it was 83.5% (active); in experiment [6] (setting [7]) it was 29%; in experiment [6] (setting [8]), 46%; in experiment [6] (at 50.0 µM), 14.6%.
Consider `CN=C(N)N/N=C(\C)c1ccc2c(c1)Cc1cc(/C(C)=N/NC(N)=NC)ccc1-2`, for which the growth inhibition in experiment [1] (setting [7]) is 63%; in experiment [1] (setting [8]), 94% (active); in experiment [1] (at 50.0 µM), 87% (active); in experiment [2] (setting [7]), 53%; in experiment [2] (setting [8]), 96% (active); in experiment [2] (at 50.0 µM) it was 75.9% (active). The growth inhibition in experiment [3] (setting [7]) was 45%; in experiment [3] (setting [8]), 98% (active); in experiment [3] (at 50.0 µM), 83.2% (active); in experiment [4] (setting [7]) it was 50%; in experiment [4] (setting [8]), 95% (active); in experiment [4] (at 50.0 µM), 85.3% (active). Further, the growth inhibition in experiment [5] (setting [7]) was 54%; in experiment [5] (setting [8]) it was 96% (active); in experiment [5] (at 50.0 µM), 86.1% (active); in experiment [6] (setting [7]) it was 59%; in experiment [6] (setting [8]), 96% (active); in experiment [6] (at 50.0 µM), 86.4% (active).
Regarding `N#Cc1c(SCc2ccc(Cl)cc2)nsc1Nc1ccc(Cl)cc1`, the growth inhibition is 90% (active) in experiment [1] (setting [7]); 95% (active) in experiment [1] (setting [8]); 86.2% (active) in experiment [1] (at 50.0 µM); 91% (active) in experiment [2] (setting [7]); 95% (active) in experiment [2] (setting [8]); 88% (active) in experiment [2] (at 50.0 µM). Besides, the growth inhibition in experiment [3] (setting [7]) was 91% (active); in experiment [3] (setting [8]), 98% (active); in experiment [3] (at 50.0 µM) it was 87.2% (active); in experiment [4] (setting [7]), 87% (active); in experiment [4] (setting [8]), 97% (active); in experiment [4] (at 50.0 µM) it was 87.7% (active). Besides, the growth inhibition in experiment [5] (setting [7]) is 86% (active); in experiment [5] (setting [8]) it was 98% (active); in experiment [5] (at 50.0 µM), 21%; in experiment [6] (setting [7]) it was 93% (active); in experiment [6] (setting [8]), 93% (active); in experiment [6] (at 50.0 µM), 86% (active).
In the case of `O=C(CNC(=O)c1ccccc1)NNc1ccccc1`, the growth inhibition in experiment [1] (setting [7]) was 16%; in experiment [1] (setting [8]), 62%; in experiment [1] (at 50.0 µM) it was 86.7% (active); in experiment [2] (setting [7]), 4%; in experiment [2] (setting [8]), 65%; in experiment [2] (at 50.0 µM) it was 71.2% (active). Also, the growth inhibition in experiment [3] (setting [7]) is 8%; in experiment [3] (setting [8]), 67%; in experiment [3] (at 50.0 µM), 32.8%; in experiment [4] (setting [7]), 3%; in experiment [4] (setting [8]) it was 68%; in experiment [4] (at 50.0 µM), 48.8%. The growth inhibition is 7% in experiment [5] (setting [7]); 89% (active) in experiment [5] (setting [8]); 32.5% in experiment [5] (at 50.0 µM); 30% in experiment [6] (setting [7]); 93% (active) in experiment [6] (setting [8]); 86.9% (active) in experiment [6] (at 50.0 µM).
With `C=C(CCC(C)C1CCC2(C)C3=C(CC(O)C12C)C1(C)CCC(O)C(C)(C)C1CC3)C(C)C(=O)O` (stereo not given), the growth inhibition is 11% in experiment [1] (setting [7]); 88% (active) in experiment [1] (setting [8]); 84.1% (active) in experiment [1] (at 50.0 µM); 15% in experiment [2] (setting [7]); 91% (active) in experiment [2] (setting [8]); 83% (active) in experiment [2] (at 50.0 µM). Further, the growth inhibition in experiment [3] (setting [7]) is 20%; in experiment [3] (setting [8]), 90% (active); in experiment [3] (at 50.0 µM) it was 84.8% (active); in experiment [4] (setting [7]), 40%; in experiment [4] (setting [8]), 96% (active); in experiment [4] (at 50.0 µM), 87.3% (active). Moreover, the growth inhibition in experiment [5] (setting [7]) is 29%; in experiment [5] (setting [8]), 94% (active); in experiment [5] (at 50.0 µM) it was 80.9% (active); in experiment [6] (setting [7]), 30%; in experiment [6] (setting [8]), 95% (active); in experiment [6] (at 50.0 µM), 82.7% (active).
`CCCCCCC(=O)OCc1ccc(-c2ccccc2)cc1`: the growth inhibition in experiment [1] (setting [7]) is 97% (active); in experiment [1] (setting [8]), 99% (active); in experiment [1] (at 50.0 µM) it was 99% (active); in experiment [2] (setting [7]) it was 98% (active); in experiment [2] (setting [8]), 100% (active); in experiment [2] (at 50.0 µM), 99.4% (active). For the same molecule, the growth inhibition in experiment [3] (setting [7]) is 95% (active); in experiment [3] (setting [8]), 100% (active); in experiment [3] (at 50.0 µM) it was 99.3% (active); in experiment [4] (setting [7]), 26%; in experiment [4] (setting [8]), 94% (active); in experiment [4] (at 50.0 µM), 99% (active). Moreover, the growth inhibition in experiment [5] (setting [7]) is 70% (active); in experiment [5] (setting [8]), 99% (active); in experiment [5] (at 50.0 µM), 99.2% (active); in experiment [6] (setting [7]), 99% (active); in experiment [6] (setting [8]), 99% (active); in experiment [6] (at 50.0 µM), 99.2% (active).
For the molecule `Cc1ccc(O)c2c(NCCCCCCNc3cc(C)[n+](C)c4c(C)ccc(O)c34)cc(C)[n+](C)c12`, the growth inhibition in experiment [1] (setting [7]) is -1%; in experiment [1] (setting [8]) it was 87% (active); in experiment [1] (at 50.0 µM), 89% (active); in experiment [2] (setting [7]), 0%; in experiment [2] (setting [8]) it was 76% (active); in experiment [2] (at 50.0 µM), 90.4% (active). Besides, the growth inhibition in experiment [3] (setting [7]) is -1%; in experiment [3] (setting [8]) it was 71% (active); in experiment [3] (at 50.0 µM), 92.7% (active); in experiment [4] (setting [7]), 5%; in experiment [4] (setting [8]), 60%; in experiment [4] (at 50.0 µM), 72.7% (active). Also, the growth inhibition in experiment [5] (setting [7]) was -6%; in experiment [5] (setting [8]), 76% (active); in experiment [5] (at 50.0 µM) it was 77.5% (active); in experiment [6] (setting [7]), -2%; in experiment [6] (setting [8]), 84% (active); in experiment [6] (at 50.0 µM), 90.2% (active).

These data come from PubChem BioAssay (NCI).
